Screening results from PubChem.
Cycloheximide cs = counter-screen for Shiga toxin inhibitors: cycloheximide protein synthesis inhibition; cell reporter, cycloheximide protein synthesis inhibition counterscreen; max response, %; 300,000 tested, 12% active; AID 2314; in the data active means max response mostly above about 13%, no sharp cut-off; inactive means mostly below about 14%; further: read at 38.3 µM for the half of the compounds with a filed dose; 0% is about no effect
LmPK inh = inhibitors of Leishmania mexicana pyruvate kinase; Q27686; purified LmPK, Kinase-Glo ATP luminescence, 1 h; Potency, µM (titrated, usually from 57.5 µM), inactives show top-dose activity change, negative = inhibition, actives largely listed as inhibitors; 290,000 tested, 0.37% active; AID 1721; further: potency means the concentration at half of the fitted maximal effect; on the % scale 0 is the no-effect control and ±100 the full control effect
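0.1 nM LmPK, 0.5 mM PEP, 0.1 mM ADP; 50 mM imidazole pH 7.2, 7 mM MgCl2, 50 mM KCl; 1 h RT. Kinase-Glo luminescence readout, normalized to no-enzyme (full inhibition) and uninhibited wells.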
TbPYK inhibitor = T. brucei pyruvate kinase inhibition. TbPYK enzyme, Kinase-Glo Plus ATP luminescence, 45 min. Potency, µM (highest dose often 76.8 µM), without a hit: at the top dose activity, negative = inhibition, most hits filed as inhibitors. 410,000 tested, 0.12% active; further: potency means the concentration at half of the fitted maximal effect; on the % scale 0 is the no-effect control and ±100 the full control effect; nearly all actives have a fitted effect of over 50% in size
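Enzyme and substrate buffer are dispensed first and compound is pin-transferred. ADP at 130 uM final then starts the reaction, which runs 45 min at room temperature. Detection reagent is added for 10 min before luminescence is imaged.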
Sm TGR block = blocks Schistosoma mansoni thioredoxin glutathione reductase | Q962Y6 | purified TGR, DTNB reduction, TNB absorbance 405 nm | Potency, µM (series often up to 114 µM), inactives show top-dose activity change, negative = inhibition, most hits filed as inhibitors | 360,000 tested, 3% active; further: potency means the concentration at half of the fitted maximal effect; on the % scale 0 is the no-effect control and ±100 the full control effect; nearly all actives have a fitted effect of over 60% in size
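Kinetic colorimetric format: TGR-catalysed, NADPH-driven DTNB reduction monitored via TNB absorbance. Enzyme dispensed at 20 nM; compound exposure 15 min at room temperature before reaction start.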
Shiga toxin inh = inhibitors of Shiga toxin in Vero cells. Vero cells, Shiga toxin protein synthesis inhibition reporter. 290,000 tested, 9.2% active. AID 2315. inhibition, % at 38.7 µM; in the data active means inhibition mostly above about 28%, no sharp cut-off; inactive means mostly below about 43%; further: 0% is about no effect
Giardia FBPA inh = Giardia lamblia aldolase inhibition; A8B2U2; Potency, µM (top dose mostly 59.6 µM), for the others: top-dose activity, negative = inhibition, usual class: inhibitors; 290,000 tested, 0.71% active; purified Giardia FBPA; further: potency means the concentration at half of the fitted maximal effect; on the % scale 0 is the no-effect control and ±100 the full control effect; nearly all actives have a fitted effect of over 55% in size
Target sequence (A8B2U2 whole entry, looked up): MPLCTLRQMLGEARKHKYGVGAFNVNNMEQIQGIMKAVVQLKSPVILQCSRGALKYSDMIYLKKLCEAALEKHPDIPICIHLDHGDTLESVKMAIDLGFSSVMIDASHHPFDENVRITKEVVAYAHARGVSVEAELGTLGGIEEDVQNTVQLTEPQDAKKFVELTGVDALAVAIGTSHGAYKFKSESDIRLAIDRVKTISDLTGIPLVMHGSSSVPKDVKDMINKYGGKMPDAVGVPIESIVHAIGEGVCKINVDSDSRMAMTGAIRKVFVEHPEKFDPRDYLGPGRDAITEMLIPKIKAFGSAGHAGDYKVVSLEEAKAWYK
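40 nM FBPA preincubated 10 min at RT with compound (up to 57.5 uM final), then substrate plus GAPDH/TPI/NAD/arsenate coupling and diaphorase/resazurin added. Fluorescence read after 20 min at RT, 525/598 nm.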
The depositor's hits bear a star. This is one part of a sample in which hits are shown more often than they occur. Unless noted, the call rests on the fitted dose curve; in most records, active means well fitted curve in the direction sought with a large enough effect; inconclusive means small, poorly fitted or top-dose-only effect, or another doubt; inactive means no such curve, though single readings can be large; an effect the other way counts as inactive or inconclusive.

C[C@H](NC(=O)[C@@H]1Cc2ccccc2CN1)C(=O)NC1CCCC1 was read as Cycloheximide cs -0.6, LmPK inh 0.0%, TbPYK inhibitor -6.3%, Sm TGR block -28.2%, Shiga toxin inh -3.2 and Giardia FBPA inh -28.7%.
`COc1ccc(C2CC2/C(=N/OC(=O)c2cccs2)c2ccccc2)cc1` (configuration not stated) gave Cycloheximide cs 28.8*, LmPK inh 2.1%, TbPYK inhibitor 0.0%, Sm TGR block -4.6%, Shiga toxin inh 44.8 and Giardia FBPA inh -1.2%.
For Cc1c(C(=O)Nc2ccc(F)cc2)oc2ccc(S(=O)(=O)N3CCCCCC3)cc12 the results were TbPYK inhibitor -6.6% and Sm TGR block -3.2%.
Fc1ccc(Oc2nc(-c3ccccn3)nc3ccccc23)cc1 was read as Cycloheximide cs 51.4*, LmPK inh -6.8%, TbPYK inhibitor 1.7%, Sm TGR block -3.2%, Shiga toxin inh 67.3* and Giardia FBPA inh -1.0%.
Screening COc1ccc2ccccc2c1/C=N/Nc1cccc(C(=O)O)c1 returned Cycloheximide cs 72.1*, LmPK inh -5.8%, TbPYK inhibitor -5.2%, Sm TGR block -26.1%, Shiga toxin inh 133.5* and Giardia FBPA inh -9.1%.
For CNS(=O)(=O)c1ccc(NCC2COc3ccccc3O2)c([N+](=O)[O-])c1 (configuration not stated) the results were Cycloheximide cs 16.4*, LmPK inh 0.2%, TbPYK inhibitor -7.2%, Sm TGR block -19.9%, Shiga toxin inh -5.3 and Giardia FBPA inh 1.1%.
`Cc1ccc(C(=O)O/N=C(\N)c2ccccn2)cc1` gave Cycloheximide cs -17.8, LmPK inh 14.1µM*, TbPYK inhibitor inconclusive, Sm TGR block 1.0%, Shiga toxin inh -30.5 and Giardia FBPA inh 6.5%.
For C/C(=C\C(=O)c1ccc(Cl)cc1Cl)N(C)C the results were Cycloheximide cs 14.4, LmPK inh 11.8%, TbPYK inhibitor -8.1%, Sm TGR block -4.3%, Shiga toxin inh 31.6* and Giardia FBPA inh -9.4%.
`COc1ccc(C)cc1NC(=O)c1cc2c(=O)n(Cc3cccnc3)ccc2nc1C` gave TbPYK inhibitor -2.8% and Sm TGR block -1.5%.
For CC(CNC(=O)CN1C(=O)COc2ccc(S(=O)(=O)N3CCCCCC3)cc21)c1ccccc1 (configuration not stated) the results were TbPYK inhibitor 3.5% and Sm TGR block -3.8%.
`O=c1c(-c2ccccc2)c1-c1ccccc1` gave Cycloheximide cs 64.6*, LmPK inh 1.9%, TbPYK inhibitor -6.0%, Sm TGR block 3.55µM*, Shiga toxin inh 104.2* and Giardia FBPA inh 4.3%.
CCOC(=O)c1nn(-c2ccccc2)c2nnc(Cc3ccccc3)c(=O)n12 was read as Cycloheximide cs 5.4, LmPK inh -1.2%, TbPYK inhibitor 1.2%, Sm TGR block -3.1%, Shiga toxin inh 7.8 and Giardia FBPA inh 3.0%.
For O=C(NN=Cc1ccccc1Cl)c1ccc([N+](=O)[O-])cc1 the results were TbPYK inhibitor -1.0%.
Cc1ccc(CNCCc2ccccc2F)cc1 was read as Cycloheximide cs 13.6*, LmPK inh -1.0%, TbPYK inhibitor 31.4%, Sm TGR block 0.4%, Shiga toxin inh 39.8 and Giardia FBPA inh 0.3%.
`c1ccc(N2CCN(Cc3nnc(-c4ccc5c(c4)OCO5)o3)CC2)cc1` gave TbPYK inhibitor -0.4% and Sm TGR block 7.7%.
For CC(=O)Nc1nc2ccccc2n1Cc1ccc(Cl)cc1 the results were Cycloheximide cs -1.9, LmPK inh 0.9%, TbPYK inhibitor 2.8%, Sm TGR block 9.2%, Shiga toxin inh 34.7 and Giardia FBPA inh -24.8%.
`CCc1ccccc1NC(=O)c1ccc(=O)n(Cc2ccc(F)cc2)c1` gave TbPYK inhibitor 1.6% and Sm TGR block 0.9%.
`O=c1[nH]n(-c2ccccc2)c(=O)c(Cl)c1Cl` gave Cycloheximide cs 0.7, LmPK inh 12.3%, TbPYK inhibitor 1.6%, Sm TGR block inconclusive, Shiga toxin inh -7.9 and Giardia FBPA inh -6.8%.
Screening N/C(=N\OC(=O)CSc1ccccc1)c1cccc([N+](=O)[O-])c1 returned Cycloheximide cs 32.7*, LmPK inh -0.1%, TbPYK inhibitor -4.2%, Sm TGR block -17.1%, Shiga toxin inh 14.6 and Giardia FBPA inh -0.8%.
Screening COc1ccc(NC(=O)c2ccccn2)cc1OC returned Cycloheximide cs 61.4*, LmPK inh -23.0%, TbPYK inhibitor -3.2%, Sm TGR block -31.3%, Shiga toxin inh 90.5* and Giardia FBPA inh inconclusive.
`CC(=O)Nc1ccc(NC(=O)c2c(C)nn(Cc3ccccc3)c2Cl)cc1` gave Cycloheximide cs -2.7, LmPK inh 3.3%, TbPYK inhibitor 2.3%, Sm TGR block -7.1%, Shiga toxin inh 5.5 and Giardia FBPA inh 1.4%.
Screening CCn1c([N+](=O)[O-])nc2c1c(=O)[nH]c(=O)n2C returned Cycloheximide cs 11.2, LmPK inh -8.7%, TbPYK inhibitor 2.0%, Sm TGR block 25.1µM*, Shiga toxin inh 18.3 and Giardia FBPA inh 12.6µM*.
For c1ccc(-c2nnc(N3CCN(c4ccccn4)CC3)c3ccccc23)cc1 the results were Cycloheximide cs 8.2, LmPK inh 4.2%, TbPYK inhibitor 4.0%, Sm TGR block 6.3%, Shiga toxin inh -2.3 and Giardia FBPA inh -3.1%.
`Cn1c(=O)[nH]c(=O)c2c1nc(NCCCO)n2Cc1ccc(F)cc1` gave Cycloheximide cs 15.5, LmPK inh -8.0%, TbPYK inhibitor -1.1%, Sm TGR block -22.8%, Shiga toxin inh 79.4* and Giardia FBPA inh 10.7%.
For O=C(O)CCC(=O)N1N=C(c2ccccc2)CC1c1ccc2nccnc2c1 (configuration not stated) the results were Cycloheximide cs 6.8, LmPK inh -2.8%, TbPYK inhibitor -15.0%, Sm TGR block -19.6%, Shiga toxin inh -6.9 and Giardia FBPA inh 2.0%.
`Cc1ccccc1NC(=O)Cn1c(=O)oc2cc(Br)ccc21` gave TbPYK inhibitor 0.2% and Sm TGR block 7.9%.
For COc1ccc(OC)c(/C=N/N=C2\SCC(=O)N2Cc2ccco2)c1 the results were Cycloheximide cs 17.6*, LmPK inh 0.9%, TbPYK inhibitor -12.3%, Sm TGR block -16.0%, Shiga toxin inh 1.9 and Giardia FBPA inh 0.6%.
`O=C(CN1C(=O)COc2ccccc21)Nc1ccc2c(c1)OCCO2` gave Cycloheximide cs 11.9, LmPK inh -2.3%, TbPYK inhibitor 1.5%, Sm TGR block -22.8%, Shiga toxin inh 31.7 and Giardia FBPA inh 0.2%.
Screening O=C(NCCc1ccccn1)c1cc(-c2ccccc2Cl)nc2ccccc12 returned Cycloheximide cs -2.4, LmPK inh 4.3%, TbPYK inhibitor -11.2%, Sm TGR block -1.4%, Shiga toxin inh -5.7 and Giardia FBPA inh -2.3%.
For C#CC[N+]1(CC#Cc2cccc3ccccc23)CCOCC1 the results were Cycloheximide cs 1.0, LmPK inh 2.8%, TbPYK inhibitor 4.1%, Sm TGR block 28.2µM*, Shiga toxin inh -0.8 and Giardia FBPA inh 4.2%.
